Bioassay records as filed in PubChem BioAssay.
This is a sample that favours compounds with a hit; in the whole collection about 2.7% have one here.
rCAG binder: binds r(CAG) RNA repeats | 370,000 compounds, 1.3% hits | AID 651821 | inhibition, % at 3 µM | r(CAG) RNA repeat, TO-PRO-1 dye displacement fluorescence;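 active = inhibition above the plate cutoff, the mean of all test compounds on that plate plus 3 SD, cut at about 35% in these data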;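 also: 0% = DMSO alone and 100% = 100 µM mitoxantrone as full dye displacement; higher means more dye released from RNA so lower well fluorescence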
NadD block: blocks S. aureus nicotinate mononucleotide adenylyltransferase | purified NadD enzyme, colorimetric absorbance read-out | inhibition, % at 20 µM | AID 602399 | 360,000 compounds, 0.78% hits; in the data active = inhibition above about 26%
MsrA inhibitor: bovine MsrA inhibition | purified bovine MsrA, absorbance read-out | inhibition, % at 15.5 µM | 360,000 compounds, 0.75% hits; in the data active = inhibition above about 4.5%;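 also: 0% = vehicle wells with enzyme and 100% = reference inhibitor wells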
MsrA act: bovine methionine sulfoxide reductase A activation; AID 602163; 360,000 compounds, 0.3% hits; activation, % at 10.6 µM; purified bovine MsrA, absorbance read-out; in the data active = activation above about 7.5%;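 also: 0% = vehicle and 100% = reference activator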
rCAG binder conf: r(CAG) RNA repeat binding, confirmation; 4,300 compounds, 70% hits; TO-PRO-1 dye displacement fluorescence; shares compounds with rCAG binder; inhibition, % at 3 µM;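 active = inhibition above a per-plate cutoff, the mean inhibition of sample wells plus 3 SD, cut at about 35% in these data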;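 also: loss of TO-PRO-1 fluorescence as compound displaces dye from 1x1 AA loop RNA; 0% = DMSO only wells and 100% = 100 µM mitoxantrone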
DNA CAG counter: counter-screen for rCAG RNA binders: DNA CAG dye complex inhibitors; shares compounds with rCAG binder; d(CAG) DNA oligo TO-PRO-1 dye displacement, fluorescence; inhibition, % at 3 µM; 4,300 compounds, 94% hits;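 active = inhibition above its plate's cutoff, the mean test-well inhibition plus 3 SD, cut at about 4.8% in these data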;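 also: 0% = DNA dye mix with DMSO and 100% = 100 µM mitoxantrone; hits displace the dye from DNA and so lower well fluorescence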
Active calls of the source: *; nt = no result shown.

SMILES	rCAG binder	NadD block	MsrA inhibitor	MsrA act	rCAG binder conf	DNA CAG counter
O=c1ccc2cc3c([nH]c4ccc(Br)cc43)oc-2c1O	100.4*	16.9	2.3	-1.1	91.7*	68.0*
CCC[C@H]1CC(=O)C=C(c2ccc(OC)cc2)ON1C(=O)OC(C)(C)C	2.0	-3.3	0.4	-2.4	nt	nt
O=C(c1ccco1)N1CCN(Cc2cc(=O)c(OCc3ccc([N+](=O)[O-])cc3)co2)CC1	4.6	4.6	1.1	-2.3	nt	nt
CC(=O)Nc1ccc(S(=O)(=O)Nc2nc3ccccc3nc2Nc2ccc(C(=O)O)c(O)c2)cc1	47.2*	3.2	2.2	-5.5	44.9*	12.6*
CCOC(=O)CSc1nc(C2CC2)cc(-c2ccc(Cl)cc2)c1C#N	10.8	3.4	2.9	-2.4	nt	nt
CC(C)C[C@@H]1COc2cc(Br)ccc2S(=O)(=O)N1Cc1cn(CCC2OCCO2)nn1	-2.6	nt	nt	nt	nt	nt
COc1ccc2nc(N3C(=O)C(O)=C(C(=O)c4ccco4)C3c3ccc(C)o3)sc2c1 (stereo unspecified)	53.8*	17.5	2.0	-9.6	59.1*	18.9*
Cc1cc(NC(=S)N(Cc2cccc(Br)c2)CC2CCC(C(=O)O)CC2)ccc1Cl (stereo unspecified)	46.3*	18.9	-0.9	-6.2	63.7*	24.5*
Cc1ccc(C(=O)Nc2nc(C(N)Cc3ccc(C(F)(F)F)cc3)cs2)cc1 (stereo unspecified)	9.7	9.8	0.3	0.8	nt	nt
COc1ccccc1C(=O)Nc1ccc(OCC(=O)N2C(C)CCCC2C)cc1 (stereo unspecified)	-2.5	5.9	0.6	2.8	nt	nt
COc1ccc(/C=C(\NC(=O)c2ccc(OC)cc2)C(=O)Nc2cccc(C(=O)O)c2)cc1	17.5	4.5	3.8	-2.4	nt	nt
COCCN(CCOC)Cc1c(O)ccc2c1O/C(=C\c1ccc(C)o1)C2=O	36.0*	1.2	3.3	-1.7	-0.4	-1.4
O=C(O)c1ccc(-c2nc3ccccc3[nH]2)cc1	-0.7	-1.0	0.7	-3.4	nt	nt
N#C/C(=C(/O)CCl)c1nc(-c2ccccc2)cs1	42.4*	4.7	0.0	-3.7	38.5*	18.0*
Cc1ccc(NC(=S)NNC(=O)CSc2nc3ccccc3c(=O)n2-c2ccc(C)cc2)cc1	45.1*	19.6	0.7	-2.4	44.5*	20.0*
CCOC(=O)CSc1nc2c(sc(=S)n2-c2ccc(OCC)cc2)c(=O)[nH]1	43.2*	-2.4	1.0	-3.4	38.8*	10.2*
CCOc1ccc(N(CC(=O)NCCc2ccccc2)C(=O)c2csnn2)cc1	0.6	0.9	0.0	0.2	nt	nt
O=C(O)c1cnn(-c2nc(-c3cccc(F)c3)cs2)c1C(F)(F)F	5.2	-6.5	-0.8	-4.0	nt	nt
Cc1nc(SCC(=O)Nc2ccc(Cl)cc2[N+](=O)[O-])nc(C)c1C	-2.8	-6.1	0.0	-7.7	nt	nt
COc1ccc(C2=NS(=O)(=O)N(C)C(C(=O)NC3CCCCC3)=C2)cc1	2.6	-6.3	2.9	-9.9	nt	nt
CC[C@@H]1C=C(C(=O)O)[C@H](c2ccc(Cl)cc2)N1S(=O)(=O)c1ccc(C)cc1	24.5	1.4	-0.2	-2.2	nt	nt
CCc1ccc(NC(=O)/C(C#N)=C/c2cn(CC(=O)O)c3ccccc23)cc1	36.2*	10.0	2.5	-4.3	21.4	5.9*
COc1ccc(NS(=O)(=O)c2cc([N+](=O)[O-])ccc2NN=Cc2ccccc2OCC(=O)O)cc1	84.7*	18.9	0.0	-2.3	88.4*	62.5*
O=C(Nc1ccc2c(c1)OCCO2)C1CC(O)CN1C(=O)Nc1ccccc1 (stereo unspecified)	1.9	-2.9	-0.6	-4.7	nt	nt
CC(c1ccccc1)C(NC(=O)OCC1c2ccccc2-c2ccccc21)C(=O)O (stereo unspecified)	46.0*	0.7	0.5	-3.1	42.0*	8.9*
COc1cc([N+](=O)[O-])cc(/C=N\NC(=O)C2COc3ccccc3O2)c1O (stereo unspecified)	24.2	-2.8	0.5	-4.5	nt	nt
CC(=O)c1ccc(N2CCN(S(=O)(=O)c3c(C(=O)N4CCCCC4)c(C)n(C)c3C)CC2)cc1	-1.5	0.7	1.6	-9.4	nt	nt
COc1cc(/C=C2\C(=N)N3N=C(S(C)(=O)=O)SC3=NC2=O)cc(OC)c1OCCOc1cccc(C)c1	50.7*	31.5*	1.1	-4.5	88.7*	68.6*
COc1ccc(C(=O)N/C(=C/c2ccc(Cl)cc2)C(=O)Nc2ccc(C(=O)O)cc2)cc1	45.8*	0.2	1.7	-8.2	42.5*	11.7*
S=c1[nH]nc(-c2ccncc2)n1/N=C/C(Cl)=C\c1ccccc1	39.4*	19.0	1.6	-4.2	31.7	9.5*
